From ChEMBL document CHEMBL1961873, “Compounds: GSK PKIS; Assays: Nanosyn kinase panel” (2012)
Several values for one entry are separate records, joined by “and”; a condition that tells them apart may be missing. Identical values can stand only once.

Key:
[1] = biological target: RAC-alpha serine/threonine-protein kinase (Homo sapiens) (UniProt P31749); settings: at 0.1 µM
[2] = biological target: RAC-alpha serine/threonine-protein kinase (Homo sapiens) (UniProt P31749); settings: at 1 µM
[3] = biological target: RAC-beta serine/threonine-protein kinase (Homo sapiens) (UniProt P31751); settings: at 0.1 µM
Chain of RAC-beta serine/threonine-protein kinase (Homo sapiens) (P31751 whole entry): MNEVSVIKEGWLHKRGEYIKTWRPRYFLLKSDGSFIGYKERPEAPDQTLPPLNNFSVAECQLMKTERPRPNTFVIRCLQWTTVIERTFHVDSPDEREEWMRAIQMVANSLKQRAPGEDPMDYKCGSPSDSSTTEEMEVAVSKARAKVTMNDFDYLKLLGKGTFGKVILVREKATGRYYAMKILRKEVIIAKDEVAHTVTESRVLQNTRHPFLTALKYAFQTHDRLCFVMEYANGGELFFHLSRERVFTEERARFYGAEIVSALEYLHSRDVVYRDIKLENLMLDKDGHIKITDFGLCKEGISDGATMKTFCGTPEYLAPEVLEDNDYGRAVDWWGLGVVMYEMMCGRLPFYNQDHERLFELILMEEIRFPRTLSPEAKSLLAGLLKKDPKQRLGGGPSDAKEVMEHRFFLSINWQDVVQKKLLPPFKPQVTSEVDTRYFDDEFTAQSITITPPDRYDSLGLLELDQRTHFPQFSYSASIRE

[4] = biological target: RAC-beta serine/threonine-protein kinase (Homo sapiens) (UniProt P31751); settings: at 1 µM
[5] = biological target: RAC-gamma serine/threonine-protein kinase (Homo sapiens) (UniProt Q9Y243); settings: at 0.1 µM
Chain of RAC-gamma serine/threonine-protein kinase (Homo sapiens) (Q9Y243 whole entry): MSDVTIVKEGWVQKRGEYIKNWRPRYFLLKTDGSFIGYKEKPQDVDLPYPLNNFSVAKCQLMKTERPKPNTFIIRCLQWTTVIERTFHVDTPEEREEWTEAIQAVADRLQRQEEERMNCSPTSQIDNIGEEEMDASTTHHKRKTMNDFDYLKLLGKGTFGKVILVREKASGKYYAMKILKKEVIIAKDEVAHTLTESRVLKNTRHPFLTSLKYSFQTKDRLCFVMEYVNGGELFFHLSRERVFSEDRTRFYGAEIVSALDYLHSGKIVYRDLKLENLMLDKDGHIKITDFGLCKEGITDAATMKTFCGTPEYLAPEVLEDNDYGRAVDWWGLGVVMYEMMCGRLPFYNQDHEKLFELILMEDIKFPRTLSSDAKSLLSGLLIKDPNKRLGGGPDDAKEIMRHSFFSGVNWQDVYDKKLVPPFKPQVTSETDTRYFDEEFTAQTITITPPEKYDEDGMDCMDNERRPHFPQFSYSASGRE

[6] = biological target: RAC-gamma serine/threonine-protein kinase (Homo sapiens) (UniProt Q9Y243); settings: at 1 µM
[7] = biological target: G protein-coupled receptor kinase 6 (Homo sapiens) (UniProt P43250); settings: at 0.1 µM
Chain of G protein-coupled receptor kinase 6 (Homo sapiens) (P43250 whole entry, looked up): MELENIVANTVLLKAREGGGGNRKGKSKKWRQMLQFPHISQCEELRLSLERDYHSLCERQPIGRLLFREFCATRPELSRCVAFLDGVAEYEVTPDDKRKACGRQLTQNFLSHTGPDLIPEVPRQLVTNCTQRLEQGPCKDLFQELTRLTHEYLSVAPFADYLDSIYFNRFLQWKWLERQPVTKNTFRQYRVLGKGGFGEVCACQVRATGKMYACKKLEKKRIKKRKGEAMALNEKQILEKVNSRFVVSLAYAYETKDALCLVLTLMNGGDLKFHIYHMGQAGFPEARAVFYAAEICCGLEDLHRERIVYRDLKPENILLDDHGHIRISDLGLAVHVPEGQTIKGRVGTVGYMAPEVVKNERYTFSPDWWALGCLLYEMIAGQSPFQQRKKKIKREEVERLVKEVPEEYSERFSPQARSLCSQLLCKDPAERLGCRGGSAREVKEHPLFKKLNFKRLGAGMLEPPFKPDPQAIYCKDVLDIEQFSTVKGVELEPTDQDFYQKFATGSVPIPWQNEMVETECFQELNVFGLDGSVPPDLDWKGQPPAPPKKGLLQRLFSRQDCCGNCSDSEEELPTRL

[8] = biological target: G protein-coupled receptor kinase 6 (Homo sapiens) (UniProt P43250); settings: at 1 µM
[9] = biological target: T1, Rhodopsin kinase GRK7 (Homo sapiens) (UniProt Q8WTQ7); settings: at 0.1 µM
T1 sequence (whole entry): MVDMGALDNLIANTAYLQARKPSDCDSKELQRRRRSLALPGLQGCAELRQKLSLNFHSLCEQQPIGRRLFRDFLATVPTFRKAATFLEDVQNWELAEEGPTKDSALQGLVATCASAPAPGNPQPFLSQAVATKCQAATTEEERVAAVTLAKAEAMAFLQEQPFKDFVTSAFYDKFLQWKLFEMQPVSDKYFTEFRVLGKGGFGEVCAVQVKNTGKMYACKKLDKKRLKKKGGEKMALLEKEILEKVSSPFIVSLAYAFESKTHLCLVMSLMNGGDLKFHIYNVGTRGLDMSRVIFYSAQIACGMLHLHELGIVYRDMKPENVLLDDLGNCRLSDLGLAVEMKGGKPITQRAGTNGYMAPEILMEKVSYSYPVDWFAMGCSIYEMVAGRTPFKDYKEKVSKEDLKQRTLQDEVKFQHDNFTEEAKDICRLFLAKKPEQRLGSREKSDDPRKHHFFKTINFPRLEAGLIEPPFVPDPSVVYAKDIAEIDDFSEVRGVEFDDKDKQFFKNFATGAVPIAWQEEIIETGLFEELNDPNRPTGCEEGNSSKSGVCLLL

[10] = biological target: T1, Rhodopsin kinase GRK7 (Homo sapiens); settings: at 1 µM

Chain of RAC-alpha serine/threonine-protein kinase (Homo sapiens) (P31749 whole entry): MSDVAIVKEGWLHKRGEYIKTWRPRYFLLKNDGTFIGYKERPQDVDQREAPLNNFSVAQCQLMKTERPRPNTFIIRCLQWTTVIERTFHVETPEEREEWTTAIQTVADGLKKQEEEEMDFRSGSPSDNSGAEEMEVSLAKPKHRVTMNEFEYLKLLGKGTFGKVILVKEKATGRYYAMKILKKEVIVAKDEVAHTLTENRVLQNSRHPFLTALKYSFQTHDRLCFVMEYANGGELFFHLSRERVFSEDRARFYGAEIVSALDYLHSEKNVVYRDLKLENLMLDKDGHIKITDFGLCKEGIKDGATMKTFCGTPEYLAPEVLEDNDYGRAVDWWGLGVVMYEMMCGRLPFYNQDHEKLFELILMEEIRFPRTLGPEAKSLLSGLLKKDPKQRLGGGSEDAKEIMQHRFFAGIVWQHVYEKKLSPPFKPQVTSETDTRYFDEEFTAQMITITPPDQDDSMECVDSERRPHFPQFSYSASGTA

| Structure (SMILES) | inhibition [1] | inhibition [2] | inhibition [3] | inhibition [4] | inhibition [5] | inhibition [6] | inhibition [7] | inhibition [8] | inhibition [9] | inhibition [10] |
| --- | --- | --- | --- | --- | --- | --- | --- | --- | --- | --- |
| NS(=O)(=O)c1ccc(N/N=C2\C(=O)Nc3cccc(CCc4ccncc4)c32)cc1 | 0.52% | 0.04% | -0.35% | 0.27% | 0.45% | 1.65% | 0.11% | 1.61% | 7.3% | 5.05% |
| Nc1nccc(-c2c(-c3ccc(F)cc3)ncn2C2CCNCC2)n1 | -2.52% and -0.57% | -1.44% and -0.36% | -2.1% and -0.23% | -2.04% and 0.22% | -2.91% and 1.34% | -1.79% and 2.95% | -0.3% and 1.54% | 1.28% and -0.27% | -9.73% and -0.04% | -3.87% and -0.11% |
| CN1CCN(Cc2ccc(-c3cc4ncnc(Nc5ccc(OCc6cccc(F)c6)c(Cl)c5)c4s3)o2)CC1 | 2.3% and 0.84% | 0.33% and 0.82% | 1.77% and 3.25% | 4.18% and 1.52% | 0.53% and 1.8% | 4.32% and 3.89% | -0.68% and 8.35% | -0.78% and 9.33% | 9.19% and 5.43% | 0.67% and 9.84% |
| Fc1ccc(Nc2nccc(-c3c(-c4ccc(C(F)(F)F)cc4)nn4ncccc34)n2)cc1F | 1.15% | 1.34% | 0.91% | 1.4% | 1.72% | 1.36% | 0.33% | -0.08% | 2.15% | -0.32% |
| COc1cccc(-n2ncc3c(N/N=C/c4ccc(C(=O)NCCN(C)C)cc4)ncnc32)c1 | 0.53% | -4.74% | 1.29% | -2.95% | 1.33% | -1.17% | -2.74% | -7.47% | 1.52% | -8.73% |
| CC(C)c1ccc(-c2cc(-c3c[nH]nc3-c3ccccn3)ccn2)cc1 | 0.13% | 0.07% | -0.03% | 0.06% | 1.01% | 0.29% | -1.41% | -0.19% | 2.99% | 1.48% |
| COc1ccc2ncn(-c3cc(O[C@H](C)c4ccccc4C(F)(F)F)c(C(N)=O)s3)c2c1 | -0.49% | -0.66% | -0.92% | -0.19% | 0.16% | 0.41% | -0.28% | 1.33% | -1.81% | 5.21% |
| O=C1Nc2ccccc2/C1=C1\CCc2cc(O)ccc21 | 1.29% | 1.37% | 1.86% | 4.03% | 3.35% | 1.29% | 2.32% | 15% | 3.45% | 11.4% |
| CCOc1ccc2c(-c3ccnc(Nc4cc(OC)cc(C(F)(F)F)c4)n3)cnn2n1 | 0.02% | 0.45% | 0.01% | 0.53% | 0.18% | 0.45% | 2.38% | 0.28% | -0.23% | 16.9% |
| O=C(O[C@H]1CN[C@H](C#Cc2cc3ncnc(Nc4ccc5c(ccn5Cc5cc(F)ccc5F)c4)c3s2)C1)N1CCOCC1 | 0.34% | 1.4% | 1.89% | 1.81% | 0.84% | 0.51% | 3.43% | 5.16% | 3.33% | 3.94% |
| Cc1cc(O)cc(C)c1/C=C/c1cncc(C(N)=O)c1 | 0.41% | 1.41% | 1.8% | 1.63% | 1.06% | 1.18% | 2.81% | 0.48% | 0.88% | -1.37% |
| NC(=O)c1ccc2c(-c3ccnc(NCCCO)n3)c(-c3ccc(F)cc3)nn2c1 | 0.79% | -0.47% | 1.62% | 1.08% | 1.04% | 2.17% | 0.86% | 2.38% | 1.93% | 4.08% |
| O=C(O[C@H]1CN[C@H](C#Cc2cc3ncnc(Nc4ccc5c(cnn5Cc5ccccc5)c4)c3s2)C1)N1CCOCC1 | -0.59% | -0.52% | -0.56% | -0.1% | -1.03% | 0.11% | -0.66% | 2.38% | 2.39% | 0.44% |
| CCCNc1cccc(-n2ncc3c(N/N=C/c4ccncc4)ncnc32)c1 | 0.34% | -0.51% | 0.22% | -0.08% | -0.05% | -1.08% | 3.49% | 3.97% | 2.68% | 4.45% |
| Cc1cc(O)cc(C)c1/C=C/c1cncc(C(=O)OC(C)(C)C)c1 | 0.38% | 0.97% | 1.75% | 0.98% | 1.33% | 1.34% | 2.27% | 2.46% | 7.07% | 6.87% |
| Cn1c(-c2nonc2N)nc2cnccc21 | 0.27% | 0.36% | 2.48% | 1.66% | 1.14% | 1.35% | 3.53% | 4% | 4.22% | 2.15% |

| Structure (SMILES) | inhibition [1] | inhibition [2] | inhibition [3] | inhibition [4] | inhibition [5] | inhibition [6] | inhibition [7] | inhibition [8] | inhibition [9] | inhibition [10] |
| --- | --- | --- | --- | --- | --- | --- | --- | --- | --- | --- |
| CN(c1ccc(NC(=O)NCCN2CCOCC2)cc1)c1ccnc(Nc2ccc(CS(C)(=O)=O)cc2)n1 | 0.71% | -0.42% | 0.78% | 0.37% | 0.73% | 0.19% | 4.41% | 7.67% | 3.45% | 5.28% |
| COc1cccc(Nc2nccc(-c3cnn4ncccc34)n2)c1 | 1.34% | 0.43% | 1.17% | 0.61% | 1.46% | -0.03% | 4.14% | 0.06% | 1.07% | -2.16% |
| COc1ccc(-c2nn3ncccc3c2-c2ccnc(Nc3ccc(F)c(F)c3)n2)cc1 | 0.52% | 2.13% | 1.56% | 1.42% | 1.4% | 2.01% | 7.85% | 10.1% | 6.45% | 7.95% |
| O=C(O[C@H]1CN[C@H](C#Cc2cc3ncnc(Nc4ccc(OCc5cccc(F)c5)c(Cl)c4)c3s2)C1)N1CCOCC1 | 0.61% | 0.67% | 2.23% | 2.72% | 1.68% | 1.6% | 9.5% | 13.6% | 5.62% | 16% |
| N#Cc1ccc2c(-c3ccnc(NC4CC4)n3)c(-c3ccc(F)cc3)nn2c1 | 0.77% | -0.12% | 0.14% | 0.78% | 0.56% | 2.99% | 1.67% | 2.24% | 4.35% | 1.98% |
| CS(=O)(=O)CCNCc1ccc(-c2ccc3ncnc(Nc4ccc(OCc5cccc(C(F)(F)F)c5)cc4)c3c2)o1 | 0.68% | 0.01% | 0.73% | 1.64% | 0.95% | 2.79% | 6.2% | 3.84% | 8.32% | 0.47% |
| N#Cc1cccc(Nc2ncc(-c3ccccc3)o2)c1 | 0% | -0.69% | 0.15% | 0.75% | 0.9% | -0.1% | 5.37% | 8.61% | 2.76% | 11.2% |
| OCCCNc1nccc(-c2c(-c3ccc(F)cc3)nn3cc(C(F)(F)F)ccc23)n1 | 0.44% | 0.71% | 1.9% | 0.18% | 0.6% | 0% | 1.18% | -2.71% | -0.28% | -8.21% |
| CN1CCC(C(=O)Nc2n[nH]c3nc(-c4ccc(O)cc4)c(Br)cc23)CC1 | -3.78% and 0.82% | -3.1% and -0.05% | -1.35% and 0.28% | -1.57% and 1.31% | -2.51% and 0.97% | -0.95% and 3.11% | 8.47% and 0.32% | 20.1% and 5.9% | 5.9% and 4.12% | 16.7% and -0.01% |
| CN(C)CCNC(=O)Nc1ccc(N(C)c2ccnc(Nc3ccc(CS(C)(=O)=O)cc3)n2)cc1 | 1.23% | 0.77% | 1.42% | 0.96% | 1.47% | 1.13% | 2.73% | -0.52% | 3.11% | -0.51% |
| CCS(=O)(=O)c1ccc(OC)c(Nc2ncc(-c3cccc(C(C)=O)c3)o2)c1 | 0.68% | 0.26% | 0.96% | 2.41% | 1.01% | 1.05% | 3.78% | 10.8% | 4.52% | 4.18% |
| c1cnn2ncc(-c3ccnc(NCCCN4CCOCC4)n3)c2c1 | 0.48% | 0.29% | 1.29% | 1.85% | 1.38% | 1.68% | 4.92% | 3.86% | 20.1% | 15.5% |
| COc1c(C(N)=O)cc(-c2ccc(Cl)cc2)cc1-c1ccc(S(N)(=O)=O)cc1 | 1.15% | 2.28% | 2.77% | 1.74% | 1.8% | 3.15% | 4.42% | 7.23% | 10.6% | 2.21% |
| CN1CCC(n2cnc(-c3ccc(F)cc3)c2-c2ccnc(NCCO)n2)CC1 | 0.7% | 1.07% | 1.3% | 1.3% | 1.33% | 2.14% | 4.71% | 6.12% | 4.41% | 7.73% |
| CCN1CCC(C(=O)Nc2n[nH]c3nnc(-c4cccc(F)c4F)cc23)CC1 | -0.41% | -1.03% | -1.1% | -0.35% | -1.17% | 2.44% | -2.23% | 1.97% | 3.51% | -1.02% |
